# Screens deposited in PubChem BioAssay by National Center for Advancing Translational Sciences (NCATS).
# IL-1B inflam inh – qHTS for Inhibitors of Inflammasome Signaling: IL-1-beta AlphaLISA Primary Screen; THP-1 LPS/ATP IL-1B secretion, AlphaLISA, 16 h; stronger effect = lower value; activity change, % at 57.5 µM; 360,000 tested, 4.7% active; AID 743279, 2014; in the data active = activity change below about -50%; inconclusive = mostly about -30% to -49%; note: % is set by controls: 0 for no effect and ±100 for the full control effect
#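 THP-1 cells pretreated 1 hr with compounds (up to 57.5 uM final), then stimulated with LPS (250 ng/mL final) plus ATP (1.25 mM final); secreted IL-1B measured by AlphaLISA after 16 hr, decreased signal indicating inhibition.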
# DT40 TDP1 CPT – qHTS for Inhibitors of human tyrosyl-DNA phosphodiesterase 1 (TDP1): qHTS in cells in presence of CPT. AID 686979, 2013. Potency, µM (highest dose often 46.2 µM), for inactives: at the highest dose activity change, negative = growth inhibition, hits mostly inhibitors. 420,000 tested, 12% active. chicken DT40 Tdp1-/-;hTDP1 cells + 20 nM CPT, ATP luminescence, 48 h; note: potency is the fitted concentration of half-maximal effect; % is set by controls: 0 for no effect and ±100 for the full control effect; nearly all actives have a fitted effect of over 55% in size
#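 Chicken DT40 Tdp1-/- cells stably complemented with human TDP1 were seeded at 400 cells/well in medium containing 20 nM camptothecin, exposed to pin-transferred compounds, and grown at 37 °C for at least 48 hr. Viability was read as ATP luminescence.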
# DRD3 antagonist – qHTS of D3 Dopamine Receptor Antagonist: qHTS; 360,000 tested, 2.5% active; AID 652054, 2013; max response, negative = inhibition, %; D(3) dopamine receptor (Homo sapiens), P35462; D3R cells, DiscoveRx beta-arrestin luminescence, antagonist mode; stronger effect = lower value; in the data active = max response below about -50%; inconclusive = no clear call, values can overlap the other calls; note: % is set by controls: 0 for no effect and ±100 for the full control effect
# Target sequence (P35462 whole entry, looked up): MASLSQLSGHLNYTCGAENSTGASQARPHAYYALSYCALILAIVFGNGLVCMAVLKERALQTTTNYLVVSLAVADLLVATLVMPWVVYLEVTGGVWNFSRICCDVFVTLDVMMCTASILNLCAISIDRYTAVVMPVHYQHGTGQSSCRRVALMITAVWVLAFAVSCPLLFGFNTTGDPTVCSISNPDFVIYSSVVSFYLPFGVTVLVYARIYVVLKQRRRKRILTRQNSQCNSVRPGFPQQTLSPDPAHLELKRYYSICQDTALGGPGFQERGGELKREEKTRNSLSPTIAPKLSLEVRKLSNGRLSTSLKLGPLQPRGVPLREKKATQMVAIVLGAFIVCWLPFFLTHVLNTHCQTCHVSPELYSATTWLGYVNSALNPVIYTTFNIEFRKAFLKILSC
#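 Cells plated overnight at 1500 cells/well, then exposed to library compounds with dopamine controls for 90 minutes at 37 degrees C. DiscoveRx reagent added for 30–60 minutes at room temperature; luminescence read, quantitative HTS format.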
# ClpP mod – qHTS Assay for Activators of ClpP; purified B. subtilis ClpP, FRET peptide cleavage, 20 min; Potency, µM (titrated, usually from 57.5 µM), without a hit: at the top dose activity change, negative = active; 340,000 tested, 1.9% active; AID 651965, 2013; active = well fitted falling curve with a large enough effect; inconclusive = small, poorly fitted or top-dose-only effect; inactive = no such curve, though single readings can be large or run the other way; note: potency is the fitted concentration of half-maximal effect; the source files actives as falling curves though it sought activators and does not explain the sign; nearly all actives have a fitted effect of over 65% in size
# Target sequence (P80244 whole entry, looked up): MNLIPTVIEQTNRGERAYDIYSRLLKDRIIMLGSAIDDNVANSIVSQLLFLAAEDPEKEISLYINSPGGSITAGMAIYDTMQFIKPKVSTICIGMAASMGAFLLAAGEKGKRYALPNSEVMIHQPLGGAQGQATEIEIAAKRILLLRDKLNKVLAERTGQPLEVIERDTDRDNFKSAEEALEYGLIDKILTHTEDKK
#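 Purified B. subtilis ClpP, 10 microg/mL final in Tris/HCl pH8 with KCl, BSA, glycerol and Tween-20, cleaved an Abz/nitrotyrosine-quenched decapeptide. Fluorescence (ex 320, em 430) was read at 0 and 20 min at room temperature. Delta was normalized to 5.8 microM ADEP and DMSO/no-enzyme controls.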
# TDP1 cell noCPT – qHTS for Inhibitors of human tyrosyl-DNA phosphodiesterase 1 (TDP1): qHTS in cells in absence of CPT; DT40 Tdp1-/- hTDP1 cells, no CPT, ATP luminescence, 48 h; AID 686978, 2013; 420,000 tested, 15% active; Potency, µM (top dose mostly 46.2 µM), without a hit: at the highest dose activity change, negative = growth inhibition, hits mostly inhibitors; note: potency is the fitted concentration of half-maximal effect; % is set by controls: 0 for no effect and ±100 for the full control effect; nearly all actives have a fitted effect of over 55% in size
#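 Growth of hTDP1-complemented DT40 Tdp1-knockout cells is measured by ATP luminescence after at least 48 hr compound exposure at 37 °C, with DMSO substituting for the 20 nM CPT used in the parallel screen.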
# D3 ag – qHTS of D3 Dopamine Receptor Agonist: qHTS; D(3) dopamine receptor (Homo sapiens), P35462; D3R DiscoveRx beta-arrestin cells, luminescence, 90 min; max activation, %; 410,000 tested, 0.58% active; AID 652048, 2013; in the data active = max activation above about 30%; note: 0% is about no effect
#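 Agonist mode: compounds and dopamine controls were applied to plated cells for 90 min at 37 degrees C after an overnight attachment at 1500 cells/well. Luminescent read-out followed 30 - 60 minutes at room temperature with DiscoveRx detection reagent.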
# Numbers without * were called inactive; ? = inconclusive; . = no result given; ! = not confirmed by another sample; [ ] = another dose, or the depositor's remark. The list is not random: actives were taken first. Their share in the collection is about 21%. Unless noted, calls come from the whole dose curve; as a rule, active = well fitted inhibition curve with a large enough effect; inconclusive = small, poorly fitted or top-dose-only effect; inactive = flat fitted curve, though single readings scatter.
SMILES,IL-1B inflam inh,DT40 TDP1 CPT,DRD3 antagonist,ClpP mod,TDP1 cell noCPT,D3 ag
CCN(CC)P(=O)(Nc1ccc([N+](=O)[O-])cc1)c1c(C)nn(CCC#N)c1NC(=O)c1ccc(Cl)cc1Cl (stereo unspecified),-7,18µM*,0,?,23µM*,8
CC(=O)Nc1ccc(S(=O)(=O)N(C)CCOCc2ccccc2)cc1,-13,23µM*,7,22µM*,18µM*,-4
CC(C)NCC(O)COc1cccc2[nH]ccc12 (stereo unspecified),.,?,.,.,-19%,-11
O=c1c(-c2ccccc2)c(O)c2ccccc2n1-c1ccccc1,-7,1%,-13,?,-7%,3
COCCCNC(=O)Cn1cc(/C=C2\C(=O)NC(=O)N(c3ccccc3F)C2=O)c2ccccc21,-82*,?,-4,0%,?,-10
CC(=O)C1=C(O)C2C3c4c[nH]c5cccc(c45)CC3C(C)(C)N2C1=O (stereo unspecified),.,10µM*,.,.,7.3µM*,.
CC(=O)NC(Cc1ccc(N(CCCl)CCCl)cc1)C(=O)NCC(=O)NCC(=O)O (stereo unspecified),4,6.5µM*,10,.,10µM*,7
CN(C)C/C=C(/c1ccc(Br)cc1)c1cccnc1,-20,30µM*!,-105*,-4%,12µM*,-88
CC(=O)[O][Hg][c]1ccccc1,.,0.16µM*,.,.,0.16µM*,-19
Oc1c(Br)cc(Br)cc1CN1CCN(Cc2ccccc2)CC1,-24,?,?,-2%,?,-3
CCOc1cc(CNCCc2c[nH]c3ccccc23)cc(Cl)c1OCC,-97*,16µM*,-76*,0%,18µM*,-29
CC1=C(C/C(C)=C/c2ccccc2)/C(=C/CO)[C@@H]2OC(=O)O[C@]2(C)C12CC2,4,8.2µM*,2,1%,12µM*,1
CCC(=Nc1ccc2c(c1)CCC2)c1c(O)n(C2CCCCC2)c(=O)[nH]c1=O,20,29µM*,14,0%,18µM*,1
COC(=O)C1=C(c2cccc(Cl)c2)C[C@@H]2CC[C@H]1N2C(=O)N1CCCC1,5,8.2µM*,-16,1%,7.3µM*,10
Oc1ccc2c3c1O[C@H]1c4[nH]c5c(c4C[C@@]4(O)[C@@H](C2)N(CC2CC2)CC[C@]314)C[C@]1(O)[C@H]2Cc3ccc(O)c4c3[C@@]1(CCN2CC1CC1)[C@@H]5O4,.,-5%,.,.,-4%,.
C[C@@H]1O[C@@H](O[C@@H]2C=C3CC[C@@H]4C(CC[C@]5(C)[C@@H](c6ccc(=O)oc6)CC[C@]45O)[C@@]3(C)CC2)[C@H](O)[C@H](O)[C@H]1O (stereo partly specified),-56*,0.16µM*,113,-5%,0.16µM*,36*
COC(=O)C12CCc3cc(OC)ccc3C1=CC(=O)C2 (stereo unspecified),-1,11%,-18,4%,?,-12
CC(C)S(=O)(=O)N1Cc2ccccc2-n2nncc2C1,-2,-1%,0,1%,10%,-8
CC[C@@]1(O)C(=O)OCc2c1cc1n(c2=O)Cc2cc3ccccc3nc2-1,.,0.079µM*,.,4%,0.089µM*!,.
O=Cc1cn(Cc2c(F)cccc2Cl)c2ccccc12,-24,?,25,-2%,?,1
CCCCCCC(=O)N/N=C/c1c(O)n(C2CC2)c(=S)[nH]c1=O,59,?,-19,1%,?,-18
COc1ccccc1N1CCN(CCc2ccccc2)CC1,-1,?,-104*,3%,-6%,-1
CCOC(=O)c1nsnc1NCCCl,-7,-3%,-4,.,-4%,-14
Cc1ccc(-c2nnc(Nc3ccc(O)cc3)c3ccccc23)cc1S(=O)(=O)N1CCOCC1,.,?,.,4%,16µM*,-6
COc1ccc(CC(C)NCCC(c2ccccc2)c2ccccc2)cc1 (stereo unspecified),-71*,13µM*,?,-1%,16µM*,-20
SMILES,IL-1B inflam inh,DT40 TDP1 CPT,DRD3 antagonist,ClpP mod,TDP1 cell noCPT,D3 ag
Nc1c(C(=O)NCc2ccco2)c2nc3ccccc3nc2n1Cc1ccc(F)cc1,?,15µM*,-14,28µM*,?,-5
CCCCn1c(N)c(N(CCOC)C(=O)CN2CC=C(c3ccccc3)CC2)c(=O)[nH]c1=O,4,?,-18,-7%,?,-3
O=C(Nc1ccc2ccccc2c1)c1nn(C23CC4CC(CC(C4)C2)C3)cc1Br,-6,18µM*,-4,20µM*,21µM*,-22
CC1CC2CC(=O)C3CCCN4CCCC2[C@]34C1 (stereo partly specified),.,6%,.,.,-2%,.
CCc1ccc(-n2nc(C)c3c2NC(=O)CSC3c2ccc(C(=O)OC)cc2)cc1 (stereo unspecified),.,15µM*,.,-3%,13µM*,-17
CCC(C)C1NC(=O)C(NC(=O)C(CC(C)C)N(C)C(=O)C2CCCN2C(=O)C(C)O)C(C)OC(=O)C(Cc2ccc(OC)cc2)N(C)C(=O)C2CCCN2C(=O)C(CC(C)C)NC(=O)[C@H](C)C(=O)[C@H](C(C)C)OC(=O)CC1O (stereo partly specified),-100*,0.037µM*,?,5%,0.029µM*,-9
Cc1ccc(CNC2=NCCS2)cc1,10,-6%,-8,.,-17%,-8
[S]=[Sb](=[S])[S][Sb](=[S])=[S],.,5%,.,.,0%,5
CC(=O)OC1CC[C@@]2(C)C3CC(=O)[C@]4(C)C(C(C)=O)=CCC4C3CC[C@H]2C1 (stereo partly specified),.,-4%,.,.,?,.
O=C1/C(=C\c2ccccc2)C[C@@]2(O)[C@H]3Cc4ccc(O)c5c4[C@@]2(CCN3CC2CC2)[C@H]1O5,.,2.1µM*,.,.,2.1µM*,.
Cn1c(C(=O)N2CCC3(CC2)OCCO3)cc2c(=O)n(C)c3ccccc3c21,-12,-27%,11,-14%,-17%,23
Cc1cc(NC(=O)c2cccn(Cc3cccc([N+](=O)[O-])c3)c2=O)no1,.,-14%,.,-4%,-12%,0
